Results published in PubChem BioAssay AID1159580 (chemical genetic matrix, 2015).
Values joined by “and” are separate entries in the source; they are usually repeats but may differ in a detail not shown here. Equal values may be shown once. Among all 5,500 compounds or so, about 2,000 (36%) were called active. Inconclusive results (about 18%) are left out. Rule as the data show it: active = normalized growth mostly below about 0.91 (no sharp cut-off); inconclusive = no clear call, values can overlap the other calls; inactive = mostly above about 0.92. The list shows a part of the results.

Experiment: chemical genetic growth profiling, strain panel (AID 1159580);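 also: tested at 20 µM; growth read once vehicle control cultures reached saturation at 30 °C; 1 = growth at the plate median or of vehicle wells; lower values mean less growth of the strain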
Conditions: S. cerevisiae deletion strains, growth OD

Measured: normalized growth

CCOC(=O)C1=C(C)NC(C)=C(C(=O)OC)C1c1cccc([N+](=O)[O-])c1 (stereo unspecified)
inactive: locus YAL013W, strain DEP1, hits give low values 1 and 0.987 | locus YAL021C, strain ccr4, hits give low values 0.996 | locus YAL026C, strain drs2, hits give low values 1.01 | locus YAL030W, strain snc1, hits give low values 0.997 | locus YBL061C, strain skt5, hits give low values 1 | locus YBR009C, strain hhf1, hits give low values 1.01 | locus YBR021W, strain FUR4, hits give low values 0.977 | locus YBR023C, strain chs3, hits give low values 0.999 | locus YBR171W, strain sec66, hits give low values 1.01 | locus YBR229C, strain ROT2, hits give low values 1.01 | locus YBR231C, strain swc5, hits give low values 0.999 | locus YBR279W, strain paf1, hits give low values 1.01 | locus YCL011C, strain gbp2, hits give low values 0.995 | locus YCL016C, strain dcc1, hits give low values 1.01 | locus YCL029C, strain bik1, hits give low values 1.01 | locus YCL061C, strain MRC1 (second series), hits give low values 0.985 | locus YCL061C, strain MRC1, hits give low values 1.01 | locus YCL069W, strain vba3, hits give low values 1.01 | locus YCR088W, strain abp1, hits give low values 1.01 | locus YDL005C, strain med2, hits give low values 1.01 | locus YDL035C, strain GPR1, hits give low values 1 | locus YDL040C, strain nat1, hits give low values 1 | locus YDL074C, strain BRE1, hits give low values 0.988 | locus YDL101C, strain DUN1, hits give low values 1 | locus YDL134C, strain PPH21, hits give low values 1 | locus YDL185W, strain tfp1, hits give low values 0.996 | locus YDL192W, strain arf1, hits give low values 1 | locus YDR001C, strain nth1, hits give low values 1.01 | locus YDR069C, strain doa4, hits give low values 1.01 | locus YDR101C, strain arx1, hits give low values 0.997 | locus YDR137W, strain rgp1, hits give low values 0.98 | locus YDR150W, strain NUM1, hits give low values 1 | locus YDR159W, strain sac3, hits give low values 1.01 | locus YDR162C, strain NBP2, hits give low values 0.945 | locus YDR195W, strain ref2 1.03 | locus YDR297W, strain sur2, hits give low values 1 | locus YDR318W, strain mcm21, hits give low values 1.02 | locus YDR334W, strain swr1, hits give low values 1.02 | locus YDR335W, strain msn5, hits give low values 1.02 | locus YDR363W, strain ESC2, hits give low values 1 | locus YDR388W, hits give low values 1.01 | locus YDR392W, strain spt3, hits give low values 0.946 | locus YDR502C, strain sam2, hits give low values 1 | locus YEL003W, strain gim4, hits give low values 1.01 | locus YEL037C, strain rad23, hits give low values 1.01 | locus YEL061C, strain CIN8 (second series), hits give low values 1.01 | locus YEL061C, strain CIN8, hits give low values 0.994 | locus YER002W, strain NOP16, hits give low values 0.933 | locus YER015W, strain faa2, hits give low values 1.02 | locus YER016W, strain bim1, hits give low values 1.01 | locus YER110C, hits give low values 1.01 | locus YER111C, strain swi4, hits give low values 1.02 | locus YER155C, strain BEM2 (second series), hits give low values 1.03 | locus YER155C, strain BEM2, hits give low values 0.997 | locus YER167W, strain BCK2, hits give low values 1 | locus YFR010W, strain ubp6, hits give low values 1.02 | locus YGL078C, strain dbp3, hits give low values 1.01 | locus YGL086W, strain mad1, hits give low values 1.02 | locus YGL167C, strain pmr1, hits give low values 1 | locus YGL173C, strain kem1, hits give low values 1.01 | locus YGL227W, strain vid30, hits give low values 1.01 | locus YGL240W, strain doc1, hits give low values 0.994 | locus YGL248W, strain PDE1, hits give low values 0.998 | locus YGL253W, strain hxk2, hits give low values 1 | locus YGR078C, strain PAC10, hits give low values 0.977 | locus YGR135W, strain pre9, hits give low values 0.977 | locus YGR229C, strain SMI1, hits give low values 0.961 and 1 | locus YGR252W, strain gcn5, hits give low values 1.02 | locus YHR013C, strain ard1, hits give low values 1.03 | locus YHR027C, strain rpn1, hits give low values 1.01 | locus YHR030C, strain SLT2, hits give low values 1.01 | locus YHR079C, strain IRE1 (second series), hits give low values 1 | locus YHR094C, strain hxt1, hits give low values 0.994 | locus YHR129C, strain ARP1, hits give low values 1.01 | locus YHR142W, strain chs7, hits give low values 0.976 | locus YHR200W, strain rpn10, hits give low values 1 | locus YIL066C, strain RNR3, hits give low values 1.02 | locus YIL073C, strain SPO22, hits give low values 1.04 | locus YIL125W, strain kgd1, hits give low values 0.999 | locus YIR030C, strain dcg1, hits give low values 0.999 | locus YJL092W, strain hpr5, hits give low values 1 | locus YJL095W, strain BCK1 (second series), hits give low values 1.01 | locus YJL095W, strain BCK1, hits give low values 0.994 | locus YJL115W, strain asf1, hits give low values 1.02 | locus YJL129C, strain trk1, hits give low values 0.992 | locus YJL134W, strain LCB3, hits give low values 1 | locus YJL154C, strain vps35, hits give low values 1.02 | locus YJL164C, strain tpk1, hits give low values 1.01 | locus YJL166W, strain qcr8, hits give low values 1.01 | locus YJL168C, strain set2, hits give low values 1.01 | locus YJL187C, strain SWE1 (second series), hits give low values 1.01
